# Assay results reported in PubChem BioAssay (Tox21).
# “And” between values parts separate entries of the source, which are not always exact repeats. Identical values can stand only once. Inconclusive results are not listed. Some compounds were tested as several samples or in several runs, with calls that do not always agree. The source made the active and inactive calls. The call rests on the fitted dose curve.
# Test: qHTS assay for small molecule disruptors of the mitochondrial membrane potential - cell viability (AID 720634); further: nearly all actives have a fitted effect of over 20% in size;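 on activity change, negative = cytotoxicity: human HepG2 liver cancer cells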
# Details: HepG2 viability, ATP luminescence (CellTiter-Glo), 1 h; series mostly up to 83.2 µM; activity change, negative = cytotoxicity: at the top concentration
# Source text: U.S. Tox21 Program National Center for Advancing Translational Sciences [NCATS] NIH Chemical Genomics Center [NCGC] U.S. Environmental Protection Agency [EPA] National Institutes of Environmental Health Sciences [NIEHS] National Toxicology Program [NTP] U.S. Food and Drug Administration [FDA] Tox21 Assay Overview: Mitochondrial membrane potential (MMP), one of the parameters for mitochondrial function, is generated by mitochondrial electron transport chain that creates an electrochemical gradient by a series of redox reactions. This gradient drives the synthesis of ATP, a crucial molecule for various cellular processes. Measuring MMP in living cells is commonly used to assess the effect of chemicals on mitochondrial function; decreases in MMP can be detected using lipophilic cationic fluorescent dyes. […] The dye accumulates in the mitochondria of healthy cells as aggregates, with red fluorescence. The mitochondrial potential decreases and the dye could not accumulate in the mitochondria and remains in the cytoplasm in monomers, with green fluorescence. In addition to the mitochondrial potential assay, these cells were also used to test the cytotoxicity by determining the cell viability in the culture based on the quantitation of ATP present. The cytotoxicity was measured in the same assay well of MMP assay.
# Tox21 Assay Protocol Summary: 2,000 HepG2 cells in 5 uL/well were dispensed into black, clear-bottom 1536-well plates using a Multidrop Combi (Thermo Scientific) dispenser. The assay plates were incubated for an overnight at 37 C to allow cells to attach to the wells, followed by the transfer of 23 nL compound or DMSO vehicle by a pin tool (Kalypsys). The plates were incubated for 1 hr at 37 C and 5% CO2, followed by the addition of 5 uL of 2X m-MPI dye into each well using Flying Reagent Dispenser (Aurora Discovery) and then CellTiter-Glo reagent was added at 4 uL/well and incubated 30 min at room temperature. Then luminescence intensity was quantified on a ViewLux CCD-based plate reader.
# On the % scale 0 is the no-effect control and ±100 the full control effect; potency means the concentration at half of the fitted maximal effect.
Structure (SMILES),"activity change, negative = cytotoxicity",Potency
CCSC(=O)N(CC(C)C)CC(C)C,5.73% (inactive),
NCCCNCCSP(=O)(O)O,0.727% (inactive),
CC1(C)C(O)C(C)(C)C1O (stereo not given),-1.85% (inactive),
COCCCOCCCOC,8.36% (inactive),
NC(=O)c1ccc([N+](=O)[O-])cc1,5.46% (inactive),
OCCCC1CCCCC1,8.2% (inactive),
CCC(C)C1CCCCC1=O (stereo not given),10.8% (inactive),
CCCc1cc(C(N)=S)ccn1,-12.6% (inactive),
C=CCCCCCCCCC=O,16.2% (inactive),
Cc1cccn2c(=O)c(-c3nnn[nH]3)cnc12,4.25% (inactive),
O=C(O)CNC(=O)c1ccc([N+](=O)[O-])cc1,1.17% (inactive),
CCOC(=O)[C@H](CCc1ccccc1)N[C@@H](C)C(=O)N1[C@H](C(=O)O)C[C@@H]2CCC[C@@H]21,0.882% (inactive),
Cn1c(N)c(N=O)c(=O)n(C)c1=O,-1.26% [at 95.3 µM] (inactive),
N[C@@H](C(=O)N[C@@H]1C(=O)N2C(C(=O)O)=C(Cl)CS[C@H]12)c1ccccc1,1.43% (inactive),
COc1ccc2c(c1)c(CC(=O)OCC(=O)O)c(C)n2C(=O)c1ccc(Cl)cc1,-6.74% (inactive),
Cc1ccc(=O)n(-c2ccccc2)c1,4.42% (inactive),
CN1C(=O)N(C)C(O)C1O (stereo not given),-10.7% (inactive),
CCOC(=O)CC(C)=O,9.64% [at 95.3 µM] (inactive),
CCCCOCCOCCOCc1cc2c(cc1CCC)OCO2,,inactive and 17.4 µM (active)
CC1=CC(C)C(C=O)CC1 (stereo not given),-9.4% (inactive),

Structure (SMILES),"activity change, negative = cytotoxicity",Potency
CCN1CCC[C@H]1CNC(=O)c1c(O)c(Cl)cc(Cl)c1OC,-3.53% (inactive),
CCN(CC)CCNC(=O)c1cc(S(C)(=O)=O)ccc1OC,-4.51% [at 39.1 µM] (inactive),
CCN(CC)CCOCCOC(=O)C1(c2ccccc2)CCCC1,-5.52% (inactive),
CC(C)(C)c1ccc(O)c(O)c1,,inactive
C=C(C)CS(=O)(=O)O,8.66% (inactive),
Cn1cc(S(C)=O)c(=O)c2ccc(F)cc21 (stereo not given),5.24% (inactive),
C=CCOCC(CC)(CO)COCC=C,8.84% (inactive),
CC(C[N+](C)(C)C)OC(N)=O (stereo not given),-4.14% (inactive),
NCCc1cnc[nH]1,-13.9% (inactive),
CC(=O)N(CC(O)CO)c1c(I)c(C(=O)NCCO)c(I)c(C(=O)NCC(O)CO)c1I (stereo not given),11.8% (inactive),
Cc1c(O)cccc1O,3.9% [at 95.3 µM] (inactive),
CCOC(=O)C(=O)OCC,14.9% (inactive),
CO[C@]12C[C@@H](COC(=O)c3cncc(Br)c3)CN(C)[C@@H]1Cc1cn(C)c3cccc2c13,0.72% (inactive),
OC1CCCCC1c1ccccc1 (stereo not given),4.81% (inactive),
CCc1nccnc1CC,14.4% [at 39.1 µM] (inactive),
COC(=O)c1c(Cl)c(Cl)c(C(=O)OC)c(Cl)c1Cl,,inactive
CCO[Si](CCC1CCC2OC2C1)(OCC)OCC (stereo not given),8.44% (inactive),
O=C1CCCN1C1CCCCC1,8.82% (inactive),
Nc1cc(=O)[nH]c(N)n1,3.42% (inactive),
CC(=O)OCC(=O)[C@@]1(O)CCC2C3CCC4=CC(=O)CC[C@]4(C)C3[C@@H](O)C[C@@]21C (stereo not given in full),2.94% (inactive),
